BL2 CD40 inh: CD40 pathway inhibition in BL2 cells; BL2 NF-kB luciferase reporter, CD40L-induced, 4 h; inhibition, % at 10 µM; 0.94% of 83,000 active; AID 1053188;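 active = mean inhibition of at least 50% with a set share of replicates also reaching that level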;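 note: 0% = neutral control wells and 100% = IKK inhibitor VII at 50 µM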
The depositor's hits bear a star; [ ] = remark or other dose. Shown is part of a subset that was picked to be rich in hits.

SMILES	BL2 CD40 inh
O=C(CN1CCOCC1)N1CC2(C1)[C@H](c1ccccc1)[C@H](CO)N2Cc1cccc(F)c1	5[25 µM]
Cc1cc(C)c2c(c1)SC1=NC(c3ccccc3)(C(F)(F)F)NC(=O)N12 (centres undefined)	50*
O=C1c2ccccc2CCC1CNCCc1ccc(O)cc1 (centres undefined)	91*[25 µM]
N#C[C@@H]1[C@H](c2ccc(C#Cc3ccccc3F)cc2)[C@@H](CO)N1C(=O)C1CCC1	81*
COc1ccc(-c2ccc3c(c2)[C@@H]2[C@@H](CCN2C(=O)C2CC2)[C@@H](CO)N3C)cc1	-18
C[C@H]1CN(C)C(=O)c2cc(N)ccc2O[C@@H]1CN(C)C(=O)OC(C)(C)C	-2
CN(C)C(=O)c1cccc(-c2ccc3n(c2=O)C[C@@H]2[C@@H](CO)[C@H](C(=O)NCC4CC4)N[C@H]32)c1	0[25 µM]
COc1cc(OC)c(OC)cc1/C=C/c1ccnc2ccccc12	-1
CNS(=O)(=O)c1cccc(C(=O)OCC(=O)c2ccc3c(c2)OCCO3)c1	25
O=C(c1cccnc1)N1C[C@@H]2[C@H](c3ccccc31)[C@H](CO)N2C(=O)C1CCCC1	3[25 µM]
c1ccc(-c2nc(N3CCCCCC3)c3ccccc3n2)nc1	53*
C[C@@H]1CN([C@@H](C)CO)C(=O)c2c(c3ccccc3n2C)-c2ccccc2CO[C@H]1CN(C)S(=O)(=O)c1ccccc1	18
O=C(C(=Cc1ccccc1)CN1CCCCC1)c1ccccc1	73*
Cc1cc(C(=O)COC(=O)Cc2ccc(Cl)cc2)c(C)n1C	-9
O=C(Nc1ccccn1)c1ccc2c(c1)OCCO2	-2
Cn1nc(-c2ccccn2)nc2c(=O)n(C)c(=O)nc1-2	101*
COc1ccc(NC(=O)c2ccc(OCC3CCCO3)cc2)cc1OC (centres undefined)	-28
CCCCC[C@H](O)/C=C/[C@@H]1[C@@H](C/C=C\CCCC(=O)O)[C@H]2CO[C@@H]1C2	15
COc1ccc(NC(=O)Nc2ccc3c(c2)C(=O)N([C@H](C)CO)C[C@@H](C)[C@H](CN(C)Cc2ccc(C(F)(F)F)cc2)OCCCC[C@H](C)O3)cc1	1
COc1ccc(C(=O)Nc2ccc(C(=O)OCC(=O)c3ccccc3)cc2)cc1	3
Cc1ccc(CN2C(=O)S/C(=C\c3ccccc3OCC(=O)O)C2=O)cc1	7
CCC(=O)N[C@@H]1C=C[C@H](CC(=O)NCCN2CCCCC2)O[C@@H]1CO	3
C[C@H]1CN(C)C(=O)c2cc(N)ccc2O[C@@H]1CN(C)C	7
O=C(COC(=O)Cc1ccsc1)Nc1ccc(Cl)cc1F	3
O=[N+]([O-])c1ccc(C=CC=Cc2ccccc2)cc1	3
SMILES	BL2 CD40 inh
CC(=O)Nc1ccc2c(c1)CC(=O)N(C)C[C@@H](C)[C@H](CN(C)C)O2	-1
COC(=O)c1ccc(CSCc2ccc(C(=O)OC)o2)o1	12
O=C(C1CCOCC1)N1CC(=O)N2[C@H](CO)[C@@H](c3ccc(C#CCc4ccccc4)cc3)[C@H]2C1	-6[25 µM]
COc1ccc(-c2ccc([C@H]3[C@@H](C#N)N(C(=O)NC(C)C)[C@H]3CO)cc2)cc1	-8[25 µM]
CN1c2ccc(C#Cc3cccnc3)cc2[C@H]2[C@H](CCN2S(=O)(=O)c2ccc(F)cc2)[C@@H]1CO	-13[25 µM]
COc1cccc(C#Cc2ccc([C@H]3[C@@H](CO)N(C(=O)C4CCCC4)[C@H]3C#N)cc2)c1	-2
Cc1noc(C)c1NC(=O)N(C)C[C@@H]1OCCCC[C@H](C)Oc2ccc(NC(=O)Nc3ccc(C(F)(F)F)cc3)cc2C(=O)N([C@H](C)CO)C[C@@H]1C	28[25 µM]
COc1ccc2c3c([nH]c2c1)[C@H](CO)N(C(=O)Nc1ccc(F)cc1)CC31CN(S(=O)(=O)c2ccc(C)cc2)C1	18[25 µM]
C/C=C/c1ccc2c(c1)[C@H]1[C@H](CCN1C(=O)c1ccc3c(c1)OCO3)[C@H](CO)N2	0[25 µM]
CO[C@H]1CC[C@@H]2CCN(C)C(=O)[C@H](C)CN(C)C(=O)c3cc(C#N)ccc3OC[C@H]1O2	6[25 µM]
COC(=O)C1=C(C(=O)OC)C(C(=O)OC)C(C(=O)OC)C(C(=O)OC)(C(=O)OC)C(C(=O)OC)=C1C(=O)OC (centres undefined)	75*
CCc1cnc(N2[C@H](C#N)[C@H](c3ccc(C#CCC4CCCC4)cc3)[C@@H]2CO)s1	56*[25 µM]
Cc1ccsc1C(=O)OCC(=O)c1cc(C)n(C)c1C	62*
CC(=O)NCCc1ccc(C(=O)COC(=O)c2cccn2C)cc1	39
O=C(c1ccccc1F)N1C[C@H]2[C@@H](c3ccccc31)[C@@H](CO)N2Cc1ccc2c(c1)OCO2	5[25 µM]
Cc1nnc(N2CCOCC2)c2nn(-c3ccccc3)c(C)c12	4
CCCC(=O)NC1=C(Cl)C(=O)c2ccccc2C1=O	107*
C[C@@H]1CCCCO[C@H](CN(C)Cc2ccccc2)[C@H](C)CN([C@H](C)CO)C(=O)c2cc(NC(=O)Nc3ccc(F)cc3)ccc2O1	24
CC(C)c1ccc(NC(=O)Nc2nc(C(N)COCc3ccccc3)cs2)cc1 (centres undefined)	57*
O=C(C[C@H]1C[C@@H]2c3cc(NC(=O)c4ccc5c(c4)OCO5)ccc3O[C@@H]2[C@H](CO)O1)NC1CCCCC1	5[25 µM]
CC(=O)Nc1cccc2c1O[C@H](CN(C)C(=O)NC(C)C)[C@H](C)CN(C)C2=O	-6
COc1ccccc1NC(=S)NN=C(C)c1ccccn1	90*
COc1ccc(C(=O)COC(=O)c2cccs2)cc1	81*
NC(=O)C(CCCCN1CCCCC1)(c1ccccc1)c1ccccc1	2
COc1ccc2oc(-c3ccncc3)cc(=O)c2c1	-49
SMILES	BL2 CD40 inh
COc1ccc(N2CCN(C(=O)COc3cccc4ccccc34)CC2)cc1	-6
CC(=NNC(=S)N1CC2CCC(CC2)C1)c1ccccn1	-17
COc1ccc(-c2ccc(C3[C@H]4CNC[C@@H]3N4C(=O)Nc3ccc(C(F)(F)F)cc3)cc2)cc1 (some centres undefined)	1
CC(C)C#Cc1ccc([C@H]2[C@@H](CO)N3C(=O)CN(C(=O)NC4CCCCC4)C[C@@H]23)cc1	-3
CN1c2ccc(C#Cc3ccccc3)cc2[C@H]2[C@H](CCN2S(=O)(=O)c2ccccc2F)[C@H]1CO	3
CCCNC(=O)[C@H]1[C@H](CO)[C@H]2Cn3c(ccc(-c4ccccc4F)c3=O)[C@H]2N1C(=O)C1CCC1	-7[25 µM]
Cc1cc(C(=O)CSc2nnc(N)s2)c(C)n1Cc1ccco1	-25
Cc1ccc(S(=O)(=O)CC#CCOC(=O)c2ccc([N+](=O)[O-])cc2)cc1	89*
Cc1noc(C)c1S(=O)(=O)N(C)C[C@H]1OCCCC[C@H](C)Oc2ccc(NC(=O)CCC(F)(F)F)cc2C(=O)N([C@H](C)CO)C[C@@H]1C	9[25 µM]
C[C@@H]1CN([C@H](C)CO)C(=O)c2ccccc2-c2ccccc2CO[C@@H]1CN(C)C(=O)CCN(C)C	-4
COc1ccc(NC(=O)CCc2c(C)nc3nc(C)nn3c2C)cc1	2
CC(=O)Nc1ccc(Br)c(Cl)c1	3
COc1ccc(C(=O)NCC2CCCN2S(=O)(=O)c2ccccc2)cc1OC (centres undefined)	3
CCc1nc(SCc2ccc(C(=O)OC)o2)n[nH]1	0

High-throughput results (PubChem)
